From the supplement of paper PMC6607015
Where a name gives a salt, the structure may show the parent alone.

Assays:
Conditions in all cases: compound concentration in added solution (µM; 5 µl added to 20 µl cells): 10; 18 h
A431 [1] = test: LBPA endosome anti-LBPA integrated intensity (sum per cell), Z-score; higher = more LBPA staining
Procedure, shortened: (§1)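 Z-scores normalised in AcuityXpress are given for per-cell integrated LBPA or filipin intensity, measured whole-cell or within LBPA endosomes by MetaXpress segmentation. Cells (HeLa MZ or A431, 3,500 per well in 20 µl) were seeded onto 5 µl of 10 µM compound solution in duplicate 384-well imaging plates and fixed in 4% PFA after 18 h.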

HeLa MZ [2] = test: as above
Procedure, shortened: as §1

A431 [3] = test: whole-cell filipin (free cholesterol) integrated intensity, Z-score; higher = more cholesterol staining
Procedure, shortened: as §1

HeLa MZ [4] = test: as above
Procedure, shortened: as §1

A431 [5] = test: filipin (cholesterol) integrated intensity within LBPA endosomes, Z-score; higher = more cholesterol in LBPA endosomes
Procedure, shortened: as §1

HeLa MZ [6] = test: as above
Procedure, shortened: as §1

Compound	LBPA endosome anti-LBPA integrated intensity (z-score) (A431 [1])	LBPA endosome anti-LBPA integrated intensity (z-score) (HeLa MZ [2])	whole-cell filipin (z-score) (A431 [3])	whole-cell filipin (z-score) (HeLa MZ [4])	filipin (z-score) (A431 [5])	filipin (z-score) (HeLa MZ [6])
O=C(CCCN1CCC(n2c(=O)[nH]c3ccccc32)CC1)c1ccc(F)cc1 [Benperidol]	2.05	1.55	2.2	1.83	2.28	1.91
CN1C[C@H](CNC(=O)OCc2ccccc2)C[C@@H]2c3cccc4c3c(cn4C)C[C@H]21 [Metergoline]	3.11	1.47	1.11	1.28	4.03	4.18
C[C@@H]1CC[C@H]2[C@@H](C)C(=O)O[C@@H]3O[C@@]4(C)CC[C@@H]1[C@]32OO4 [Artemisinin]	-0.479	0.63	-0.6	0.161	-0.503	-0.315
CCCC(C)C1(CC)C(=O)NC(=O)NC1=O (configuration not stated) [Pentobarbital]	-0.683	-1.58	-0.881	-0.632	-0.553	-0.624
CN1CCN(C(=O)OC2c3nccnc3C(=O)N2c2ccc(Cl)cn2)CC1 (configuration not stated) [Zopiclone]	-0.313	-0.4	-0.601	-0.164	-0.406	-0.296
CCn1cc(C(=O)O)c(=O)c2cc3c(cc21)OCO3 [Oxolinic acid]	-0.55	-0.225	-0.848	-0.638	-0.512	-0.645
C[C@]12CCC(=O)C(O)=C1CC[C@@H]1[C@@H]2CC[C@]2(C)C(=O)CC[C@@H]12 [Formestane]	1.1	1.9	2.53	2.23	2.1	1.15
CCNCC(O)c1cccc(O)c1 (configuration not stated) [Etilefrine hydrochloride]	-0.181	-0.0522	0.485	-0.0907	-0.374	-0.466
C[C@H](N)[C@H](O)c1ccc(O)c(O)c1 [Levonordefrin]	-0.29	-0.019	0.247	0.753	-0.427	-0.337
C[N+]1(C)CCCC(OC(=O)C(O)(c2ccccc2)c2ccccc2)C1 (configuration not stated) [Mepenzolate bromide]	-0.582	-0.861	-0.409	-0.0861	-0.481	-0.374
NC(=O)CN1CCCC1=O [Piracetam]	-0.558	-0.0728	-0.653	-0.301	-0.56	-0.514
C[C@]12Cc3c[nH]nc3C[C@@H]1CC[C@@H]1[C@@H]2CC[C@@]2(C)[C@H]1CC[C@]2(C)O [Stanozolol]	0.154	1.15	0.353	-0.167	0.0473	-0.12
C[C@]12CC[C@@H](O)C[C@@H]1CC[C@@H]1[C@@H]2CC[C@]2(C)C(=O)CC[C@@H]12 [Androsterone]	-0.387	-0.552	-0.613	-0.395	-0.241	-0.291
O=C([O-])c1ccccc1-c1c2cc(Br)c(=O)cc-2oc2[c]([Hg+])c([O-])c(Br)cc12.[Na+].[Na+].[OH-] [Merbromin]	-0.53	-1.95	-0.246	-0.654	-0.525	-0.65
Oc1ccc2c3c1O[C@H]1[C@@H](O)CC[C@@]4(O)[C@@H](C2)N(CC2CCC2)CC[C@]314 [Nalbuphine hydrochloride]	-0.515	-0.32	-0.797	-0.749	-0.572	-0.371
O=P1(N(CCCl)CCCl)NCCCO1 (configuration not stated) [Cyclophosphamide]	-0.0725	1.02	0.399	0.209	-0.311	0.352
CN1[C@@H]2CC[C@H]1C[C@@H](OC1c3ccccc3CCc3ccccc31)C2 [Deptropine citrate]	3.21	1.46	1.8	-0.333	2.68	1.23
NCCc1c[nH]c2ccc(O)cc12 [Serotonin hydrochloride]	-0.716	-1.58	-1.04	-1.21	-0.627	-0.624
S=C(NC1CCCCC1)N1CCC(c2cnc[nH]2)CC1 [Thioperamide maleate]	2.17	2.24	-0.0418	0.0454	0.0582	0.431
COc1cc2c(cc1OC)C(C)NCC2 (configuration not stated)	-0.47	0.672	-0.808	-0.327	-0.528	-0.121
C[C@]12COC(=O)C[C@@H]1CC[C@@H]1[C@@H]2CC[C@@]2(C)[C@H]1CC[C@]2(C)O [Oxandrolone]	-0.386	-0.00131	-0.15	-0.159	-0.429	-0.517
CC(C)CC(N(C)C)C1(c2ccc(Cl)cc2)CCC1 (configuration not stated) [Sibutramine HCl]	-0.608	0.271	-0.397	-0.373	-0.534	-0.424
C[C@]12CCC(=O)C=C1CC[C@@H]1[C@@H]2C(=O)C[C@]2(C)C(=O)CC[C@@H]12 [Adrenosterone]	0.667	1.59	1.61	2.01	1	0.731
C[C@]12CCC(=O)C=C1C=C[C@@H]1[C@@H]2CC[C@@]2(C)[C@H]1CC[C@@]2(O)CCC(=O)O [Canrenoic acid potassium salt]	-0.568	-1.1	-1.15	-1.15	-0.611	-0.819

Compound	LBPA endosome anti-LBPA integrated intensity (z-score) (A431 [1])	LBPA endosome anti-LBPA integrated intensity (z-score) (HeLa MZ [2])	whole-cell filipin (z-score) (A431 [3])	whole-cell filipin (z-score) (HeLa MZ [4])	filipin (z-score) (A431 [5])	filipin (z-score) (HeLa MZ [6])
Oc1cc(Cl)ccc1Oc1ccc(Cl)cc1Cl [Triclosan]	-0.463	0.177	-0.0345	3.99	-0.336	-0.129
CC(C)(N)Cc1ccccc1 [Phentermine hydrochloride]	-0.333	0.854	0.392	0.563	-0.29	-0.0575
C=C1[C@@H]2CC[C@H]3[C@]4(C)C[C@H](O[C@@H]5O[C@H](CO)[C@@H](OS(=O)(=O)O)[C@H](OS(=O)(=O)O)[C@H]5OC(=O)CC(C)C)C[C@@H](C(=O)O)[C@H]4CC[C@]3(C2)[C@@H]1O [Atractyloside potassium salt]	-0.439	-0.0672	-0.293	-0.252	-0.383	-0.47
CC(=O)[C@H]1CC[C@H]2[C@@H]3CC[C@H]4C[C@H](O)CC[C@]4(C)[C@H]3C(=O)C[C@]12C [Alfaxalone]	1.82	1.23	0.358	-0.273	0.378	-0.0632
C=CCC1(CC(C)C)C(=O)NC(=O)NC1=O [Butalbital]	-0.477	-0.493	-0.608	-0.648	-0.55	-0.51
C[N+]12CCC(CC1)C(OC(=O)C(O)(c1ccccc1)c1ccccc1)C2 (configuration not stated) [Clidinium bromide]	-0.478	-0.195	-0.441	-0.644	-0.455	-0.364
C=C1CC[C@@]2(O)[C@H]3Cc4ccc(O)c5c4[C@@]2(CCN3CC2CC2)[C@H]1O5 [Nalmefene hydrochloride]	-0.278	0.776	-0.193	-0.0735	-0.304	0.0741
C#C[C@]1(O)CC[C@H]2[C@@H]3CCC4=CC(=O)CCC4=C3C=C[C@@]21CC [Gestrinone]	-0.489	-0.347	0.15	0.634	-0.436	-0.437
O=[N+]([O-])O[C@@H]1CO[C@H]2[C@@H]1OC[C@@H]2O [Isosorbide mononitrate]	-0.416	-0.118	0.0855	-0.408	-0.35	-0.464
c1ccc2c(c1)OCC(C1=NCCN1)O2 (configuration not stated) [Idazoxan hydrochloride]	-0.313	0.376	-0.115	-0.982	-0.462	-0.278
CN(C)C(=O)Oc1cc(OC(=O)N(C)C)cc(C(O)CNC(C)(C)C)c1 (configuration not stated) [Bambuterol hydrochloride]	-0.585	-0.352	-0.328	-0.434	-0.64	-0.586
OC(c1ccccc1)(c1ccccc1)C1CCNCC1 [Azacyclonol]	-0.397	-0.253	-0.445	-0.666	-0.198	0.228
CC(=O)O[C@H]1C[C@@H]2CC[C@@H]3[C@H](CC[C@@]4(C)[C@H]3C[C@H]([N+]3(C)CCCCC3)[C@@H]4OC(C)=O)[C@@]2(C)C[C@@H]1[N+]1(C)CCCCC1 [Pancuronium bromide]	-0.551	-0.744	0.0171	-0.166	-0.527	-0.532
CCN(C)C(=O)Oc1cccc([C@H](C)N(C)C)c1 [Rivastigmine]	-0.438	-0.457	0.162	1.82	-0.375	-0.164
CN1[C@@H]2CC[C@H]1C[C@@H](OC(=O)[C@H](CO)c1ccccc1)C2 [Hyoscyamine (L)]	-0.717	-1.24	-0.954	-0.599	-0.664	-0.33
CCCN1C[C@H](CSC)C[C@@H]2c3cccc4[nH]cc(c34)C[C@H]21 [Pergolide mesylate]	2.35	1.89	-0.261	-0.788	0.495	0.499
Cc1cccc(C)c1NC1=NCCCS1 [Xylazine]	-0.493	0.606	-0.691	-0.725	-0.524	-0.0906
CC(C)(C)NCC(O)c1cc(Cl)c(N)c(Cl)c1 (configuration not stated) [Clenbuterol hydrochloride]	0.0925	0.441	-0.358	-0.387	-0.383	-0.295
CC(C)c1c(CN(C)C(C)Cc2ccccc2)n(C)n(-c2ccccc2)c1=O (configuration not stated) [Famprofazone]	-0.355	-0.241	-0.228	-0.336	-0.4	-0.445
C=C1C[C@@H]2[C@H](CC[C@]3(C)C(=O)CC[C@@H]23)[C@@]2(C)C=CC(=O)C=C12 [Exemestane]	-0.59	0.401	-0.0622	-0.2	-0.537	-0.552
CCCC(C)(COC(N)=O)COC(=O)NC(C)C (configuration not stated) [Carisoprodol]	-0.659	-0.835	-0.863	-0.798	-0.607	-0.604
COc1ccc(CN2CCNCC2)c(OC)c1OC [Trimetazidine dihydrochloride]	-0.479	0.3	-0.53	-0.184	-0.484	-0.365
C[C@]12CC[C@@H](O)C[C@H]1CC[C@@H]1[C@@H]2CC[C@]2(C)C(=O)CC[C@@H]12 [3-alpha-Hydroxy-5-beta-androstan-17-one]	-0.153	1.16	0.209	0.519	-0.175	-0.161
